Drawing on PubChem BioAssay (NCATS), this text covers max response for 38 compounds.

“And” between values parts separate entries of the source, which are not always exact repeats. Equal values may be shown once. Records with an inconclusive call do not appear. The source made the active and inactive calls. The call rests on the fitted dose curve; in most records, active means well fitted curve in the direction sought with a large enough effect; inconclusive means small, poorly fitted or top-dose-only effect, or another doubt; inactive means no such curve, though single readings can be large or run the other way.
On the % scale 0 is the no-effect control and ±100 the full control effect.

This assay can be described thus: qHTS Assay for Identifying Gametocytocidal Compounds (AID 743244).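 Further: actives lower the fluorescent signal which means gametocytes are killed.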 The note with it: P. falciparum 3D7 stage III-V gametocytes, alamarBlue, 72 h; max response: stronger effect = lower value. The method, boiled down:
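Compounds are pinned into medium, gametocytes (stage III–V, 3D7, 20,000 cells/well) added, and plates held 72 h at 37 °C in 5% CO2. AlamarBlue follows for 24 h before fluorescence reading.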
`CCCc1ccc(C(=O)O)cc1`: the max response is 0.792% (inactive).

For the compound `CO[C@H]1C[C@H](O[C@H]2[C@H](C)[C@@H](O[C@@H]3O[C@H](C)C[C@H](N(C)C)[C@H]3O)[C@@H](C)C[C@]3(CO3)C(=O)[C@H](C)[C@@H](O)[C@@H](C)[C@@H](C)OC(=O)[C@@H]2C)O[C@@H](C)[C@@H]1O`, the max response was -2.69% (inactive).

On to `O=C(O)c1ccc(NC(=O)[C@H](Cc2ccc(O)cc2)NC(=O)c2ccccc2)cc1`, for which the max response was 0.0398% (inactive). The result for `c1ccc2cc(C3=NCCN3)ccc2c1` reads 5.29% (inactive); that for `C=Cc1ccc(S(=O)(=O)O)cc1`, -6.42% (inactive); that for `CC[C@H]1NC(=O)[C@@H](NC(=O)c2ncccc2O)[C@@H](C)OC(=O)[C@H](c2ccccc2)NC(=O)[C@@H]2CC(=O)CCN2C(=O)[C@H](Cc2ccccc2)N(C)C(=O)[C@@H]2CCCN2C1=O`, 3.22% (inactive). For `COc1ccc2cc([C@H](C)CO)ccc2c1`, the max response is 13.6% (inactive). Consider `CCCC(=O)Nc1c(I)cc(I)c(CC(CC)C(=O)O)c1I` (stereo not drawn), for which the max response was 15% (inactive). As to `C[C@@](Cc1ccc(O)c(O)c1)(NN)C(=O)O`, the max response is -3.47% (inactive). For the compound `c1ccc2c(c1)OCC(CN1CCCCC1)O2` (stereo not drawn), the max response was -2.04% (inactive). To `CCCC1C(=O)N2C(N(C)C)=Nc3ccc(C)cc3N2C1=O` (stereo not drawn) belongs 6.87% (inactive); to `CCCCCCCCCCCC(=O)OCC(O)CO` (stereo not drawn), 3.54% (inactive). The result for `CN(Cc1ccccc1)Cc1ccccc1` reads 1.68% (inactive); that for `Oc1cc(O)cc(O)c1`, 16.3% (inactive); that for `O=C(O)COc1ccc(CCNS(=O)(=O)c2ccccc2)s1`, -5.07% (inactive). The result for `CCOC(=O)[C@H](CS)NCCN[C@@H](CS)C(=O)OCC` reads 2.46% (inactive); that for `CC(C)C1=CC2=CC[C@@H]3[C@](C)(CCC[C@@]3(C)C(=O)O)[C@H]2CC1`, -5.77% (inactive). On to `OCC1(CO)COC(C(Cl)(Cl)Cl)OC1`, for which the max response was 24.4% (inactive). The result for `CC1(C)[C@H]2CC[C@]1(C)[C@H](O)C2` reads 0.139% (inactive); that for `CCCCCCCCCCCCCCCCCCOCC(COP(=O)([O-])OCC[N+](C)(C)C)OC` (stereo not drawn), 3.69% (inactive).

Regarding `CC[C@@H]1/C=C(\C)C[C@H](C)C[C@H](OC)[C@H]2O[C@@](O)(C(=O)C(=O)N3CCCC[C@H]3C(=O)O[C@H](/C(C)=C/[C@@H]3CC[C@@H](Cl)[C@H](OC)C3)[C@H](C)[C@@H](O)CC1=O)[C@H](C)C[C@@H]2OC`, the max response is -7.71% (inactive). To `S=C=Nc1ccc(N=C=S)cc1` belongs -17.1% (inactive).

Turning to `CC(C)Cc1ccc([C@@H](C)C(=O)NS(C)(=O)=O)cc1`, the max response is 17.9% (inactive). For the compound `COc1cc(C)c(/C=C/C(C)=C/C=C/C(C)=C/C(=O)O)c(C)c1C`, the max response was 1.95% (inactive). As to `O=C1c2ccccc2CN2C(=O)c3ccccc3CN12`, the max response was 10.5% (inactive). The result for `CCCCC/C=C\CCC(=O)N[C@H]1[C@H](Oc2c3cc4cc2Oc2ccc(cc2Cl)[C@@H](O[C@@H]2O[C@H](CO)[C@@H](O)[C@H](O)[C@H]2NC(C)=O)[C@@H]2NC(=O)[C@H](NC(=O)[C@@H]4NC(=O)[C@H]4NC(=O)[C@@H](Cc5ccc(c(Cl)c5)O3)NC(=O)[C@H](N)c3ccc(O)c(c3)Oc3cc(O)cc4c3)c3ccc(O)c(c3)-c3c(O[C@H]4O[C@H](CO)[C@@H](O)[C@H](O)[C@@H]4O)cc(O)cc3[C@@H](C(=O)O)NC2=O)O[C@H](CO)[C@@H](O)[C@@H]1O` reads -6.11% (inactive). Regarding `Cc1ccccn1`, the max response is 2.7% (inactive). As to `CO/N=C(\C(=O)N[C@@H]1C(=O)N2C(C(=O)O)=C(CSc3nc(C)c(CC(=O)O)s3)CS[C@H]12)c1csc(N)n1`, the max response is 4.68% (inactive).

For `CC[C@@H](C)[C@H](N)C(=O)O`, the max response was -5.92% (inactive). To `CN[C@H](CC(C)C)C(=O)N[C@H]1C(=O)N[C@@H](CC(N)=O)C(=O)N[C@H]2C(=O)N[C@H]3C(=O)N[C@H](C(=O)N[C@@H](C(=O)O)c4cc(O)cc(O)c4-c4cc3ccc4O)[C@H](O)c3ccc(c(Cl)c3)Oc3cc2cc(c3O[C@@H]2O[C@H](CO)[C@@H](O)[C@H](O)[C@H]2O[C@H]2C[C@](C)(N)C(O)[C@H](C)O2)Oc2ccc(cc2Cl)[C@H]1O` (stereo partly drawn) belongs 3.65% (inactive) and -0.964% (inactive); to `O=C(O)[C@@H]1C[C@H](CP(=O)(O)O)CCN1`, 11.7% (inactive). To `Cc1cc(O)c2c(c1)O[C@@]1(C)CC[C@H]3C(C)(C)CCCC34CO[C@@H]2[C@H]41` (stereo partly drawn) belongs 20.1% (inactive); to `CC(C)[C@@H]1CC[C@@H](C)C[C@H]1OC(=O)c1ccccc1O`, 9.93% (inactive); to `O=C(O)/C=C/c1ccccc1`, 0.36% (inactive). To `Cc1nc(NS(=O)(=O)c2ccc(N)cc2)nc(C)c1Br` belongs 21.7% (inactive). In the case of `C=O`, the max response is 20.4% (inactive). `CCOc1ccc(NC(=S)Nc2ccc(OCC)cc2)cc1`: the max response was 1.34% (inactive).

`CC(=O)Nc1c(I)c(C(=O)O)c(I)c(N(C)C(C)=O)c1I`: the max response was -0.708% (inactive).
